The record followed here is publication PMC7862700, “An all-to-all approach to the identification of sequence-specific readers for epigenetic DNA modifications on cytosine”.

Common to all, as to experiment: DAPPL (digital affinity profiling via proximity ligation, sequencing); 10 mM Tris-HCl pH 7.5, 50 mM NaCl, 1 mM DTT, 4% glycerol, room temperature, 30 min; GST-TFs on glutathione beads, 16-mer random dsDNA library, 0.1% formaldehyde crosslink after washing; high values mean tight binding
For one assay, the target named is T1, FEV (Homo sapiens, UniProt Q99581 1-238).
T1 sequence: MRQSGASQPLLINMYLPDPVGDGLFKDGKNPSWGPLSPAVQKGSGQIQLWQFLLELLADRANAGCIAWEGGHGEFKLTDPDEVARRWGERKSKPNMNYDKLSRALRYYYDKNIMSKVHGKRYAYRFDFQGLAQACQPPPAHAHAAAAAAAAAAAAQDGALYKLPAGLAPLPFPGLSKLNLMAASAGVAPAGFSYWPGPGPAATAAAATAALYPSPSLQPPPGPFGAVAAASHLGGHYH
The settings on record: protein: recombinant; tags: N-terminal GST; dsDNA, one strand shown. The essentials:
(§1)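 Binding signal is given per hexamer as its read frequency for a factor divided by its frequency in the tag-only sample. GST-fused human transcription factors were expressed in yeast, captured on glutathione beads, barcoded with DNA and pooled with that sample, then incubated with 200 nmole of a 16-mer random double-stranded DNA library in Tris/NaCl/DTT/glycerol buffer for 30 min at room temperature. The pools were then washed, crosslinked, proximity-ligated, amplified by PCR and sequenced on an Illumina NextSeq500.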

A further assay deals with ETV5 (Homo sapiens, UniProt P41161 1-510). The settings on record: protein: recombinant; tags: N-terminal GST; dsDNA, one strand shown. The essentials: as §1
Another assay deals with HSF1 (Homo sapiens, UniProt Q00613 1-529). The following applies: protein: recombinant; tags: N-terminal GST; chain copies: 3; dsDNA, one strand shown. In short, it runs like this: as §1
The next assay deals with T2, SPIC (Homo sapiens, UniProt Q8N5J4 1-248).
T2 sequence: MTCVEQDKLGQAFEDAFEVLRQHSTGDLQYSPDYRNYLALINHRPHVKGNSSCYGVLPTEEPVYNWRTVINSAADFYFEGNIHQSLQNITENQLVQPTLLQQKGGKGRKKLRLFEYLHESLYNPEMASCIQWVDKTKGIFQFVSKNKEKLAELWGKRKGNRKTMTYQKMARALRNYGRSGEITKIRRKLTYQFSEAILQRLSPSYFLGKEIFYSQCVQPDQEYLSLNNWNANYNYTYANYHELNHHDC
The settings on record: protein: recombinant; tags: N-terminal GST; dsDNA, one strand shown. The essentials: as §1

Another assay concerns the target ELF4 (Homo sapiens, UniProt Q99607 1-663). The settings on record: protein: recombinant; tags: N-terminal GST; dsDNA, one strand shown. The essentials:
as §1

The next assay addresses T3, ELK4 (Homo sapiens, UniProt P28324-2 1-405).
T3 sequence: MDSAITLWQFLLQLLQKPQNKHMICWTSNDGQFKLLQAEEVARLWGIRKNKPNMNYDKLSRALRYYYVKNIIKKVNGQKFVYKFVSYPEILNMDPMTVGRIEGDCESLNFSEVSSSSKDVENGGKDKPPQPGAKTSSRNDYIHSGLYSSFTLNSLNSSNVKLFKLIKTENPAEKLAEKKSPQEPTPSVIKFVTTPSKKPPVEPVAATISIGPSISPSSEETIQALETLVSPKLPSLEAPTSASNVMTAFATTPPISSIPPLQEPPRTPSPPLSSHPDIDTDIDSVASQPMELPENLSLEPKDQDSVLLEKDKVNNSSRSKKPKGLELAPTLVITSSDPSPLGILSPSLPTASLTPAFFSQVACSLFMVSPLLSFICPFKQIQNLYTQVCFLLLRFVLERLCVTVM
The following applies: protein: recombinant; tags: N-terminal GST; dsDNA, one strand shown. The essentials:
as §1

The target of another assay is T4, ETV2 (Homo sapiens, UniProt O00321 1-342).
T4 sequence: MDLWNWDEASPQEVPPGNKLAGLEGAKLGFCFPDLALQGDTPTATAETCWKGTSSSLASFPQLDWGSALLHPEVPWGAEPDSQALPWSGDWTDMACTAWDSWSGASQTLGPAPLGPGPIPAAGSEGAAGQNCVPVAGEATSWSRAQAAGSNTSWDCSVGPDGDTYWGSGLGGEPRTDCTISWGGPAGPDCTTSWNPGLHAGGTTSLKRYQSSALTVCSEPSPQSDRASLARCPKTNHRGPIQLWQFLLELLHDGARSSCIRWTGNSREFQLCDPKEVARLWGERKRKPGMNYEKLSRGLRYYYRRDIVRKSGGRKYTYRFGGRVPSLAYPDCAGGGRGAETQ
The following applies: protein: recombinant; tags: N-terminal GST; dsDNA, one strand shown. In short, it runs like this: as §1

For the next assay, the target named is T5, ELF3 (Homo sapiens, UniProt P78545 1-371).
T5 sequence: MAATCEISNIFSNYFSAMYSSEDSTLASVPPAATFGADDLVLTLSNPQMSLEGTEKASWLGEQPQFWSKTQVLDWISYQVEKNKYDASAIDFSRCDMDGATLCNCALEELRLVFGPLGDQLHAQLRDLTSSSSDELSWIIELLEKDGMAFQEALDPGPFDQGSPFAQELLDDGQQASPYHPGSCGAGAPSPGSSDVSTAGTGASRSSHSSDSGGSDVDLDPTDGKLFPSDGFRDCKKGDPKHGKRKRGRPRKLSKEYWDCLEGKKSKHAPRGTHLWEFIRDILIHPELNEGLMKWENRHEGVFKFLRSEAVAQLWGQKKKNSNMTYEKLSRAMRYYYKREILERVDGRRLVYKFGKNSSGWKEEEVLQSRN
The following applies: protein: recombinant; tags: N-terminal GST; dsDNA, one strand shown. The essentials: as §1

The next assay addresses CRX (Homo sapiens, UniProt O43186 1-299). The following applies: protein: recombinant; tags: N-terminal GST; dsDNA, one strand shown. The essentials: as §1
The next assay deals with ETV1 (Homo sapiens, UniProt P50549 1-477). The following applies: protein: recombinant; tags: N-terminal GST; dsDNA, one strand shown. The essentials:
as §1

In the next assay the target is T6, ERF (Homo sapiens, UniProt P50548 1-548).
T6 sequence: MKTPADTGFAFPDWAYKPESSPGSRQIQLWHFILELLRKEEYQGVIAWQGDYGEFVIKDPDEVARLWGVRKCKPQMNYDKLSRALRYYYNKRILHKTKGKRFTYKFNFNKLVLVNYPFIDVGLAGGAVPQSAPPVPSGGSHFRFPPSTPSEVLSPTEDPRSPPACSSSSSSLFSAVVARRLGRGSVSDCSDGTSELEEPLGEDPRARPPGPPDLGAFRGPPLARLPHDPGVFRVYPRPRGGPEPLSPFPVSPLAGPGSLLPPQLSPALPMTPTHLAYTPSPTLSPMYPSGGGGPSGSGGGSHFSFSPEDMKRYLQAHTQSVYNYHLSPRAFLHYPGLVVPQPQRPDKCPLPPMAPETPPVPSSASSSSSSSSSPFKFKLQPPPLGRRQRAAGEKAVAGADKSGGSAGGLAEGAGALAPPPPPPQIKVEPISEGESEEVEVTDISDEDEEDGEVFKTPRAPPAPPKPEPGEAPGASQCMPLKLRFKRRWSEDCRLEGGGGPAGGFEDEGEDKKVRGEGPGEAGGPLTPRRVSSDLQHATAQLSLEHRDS
The following applies: protein: recombinant; tags: N-terminal GST; dsDNA, one strand shown. The essentials:
as §1

Another assay addresses T7, ETV3L (Homo sapiens, UniProt Q6ZN32 1-361).
T7 sequence: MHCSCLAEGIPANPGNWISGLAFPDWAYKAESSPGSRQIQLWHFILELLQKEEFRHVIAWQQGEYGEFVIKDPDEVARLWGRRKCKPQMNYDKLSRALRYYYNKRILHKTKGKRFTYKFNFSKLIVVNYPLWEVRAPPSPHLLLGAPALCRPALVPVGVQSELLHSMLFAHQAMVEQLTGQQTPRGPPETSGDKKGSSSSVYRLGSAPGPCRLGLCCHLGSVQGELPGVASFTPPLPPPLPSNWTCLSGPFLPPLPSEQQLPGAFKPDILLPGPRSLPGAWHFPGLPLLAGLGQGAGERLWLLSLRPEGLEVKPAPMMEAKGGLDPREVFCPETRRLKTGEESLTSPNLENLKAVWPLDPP
The following applies: protein: recombinant; tags: N-terminal GST; dsDNA, one strand shown. The essentials: as §1

The next assay addresses T8, ETS2 (Homo sapiens, UniProt P15036 1-469).
T8 sequence: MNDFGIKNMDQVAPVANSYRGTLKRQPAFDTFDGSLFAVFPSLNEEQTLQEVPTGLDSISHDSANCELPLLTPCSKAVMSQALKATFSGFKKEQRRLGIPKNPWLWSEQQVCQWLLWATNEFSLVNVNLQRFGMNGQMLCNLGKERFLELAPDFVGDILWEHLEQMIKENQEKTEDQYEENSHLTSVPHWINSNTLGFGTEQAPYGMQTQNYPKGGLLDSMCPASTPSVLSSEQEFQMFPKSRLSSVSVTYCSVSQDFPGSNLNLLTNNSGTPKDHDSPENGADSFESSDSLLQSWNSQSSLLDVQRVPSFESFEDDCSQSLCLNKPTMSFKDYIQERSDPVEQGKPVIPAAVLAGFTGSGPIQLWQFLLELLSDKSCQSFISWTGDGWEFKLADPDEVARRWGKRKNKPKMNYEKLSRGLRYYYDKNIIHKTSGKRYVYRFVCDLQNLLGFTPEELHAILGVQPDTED
The settings on record: protein: recombinant; tags: N-terminal GST; dsDNA, one strand shown. In short, it runs like this:
as §1

A further assay has as its target T9, SPDEF (Homo sapiens, UniProt O95238 1-335).
T9 sequence: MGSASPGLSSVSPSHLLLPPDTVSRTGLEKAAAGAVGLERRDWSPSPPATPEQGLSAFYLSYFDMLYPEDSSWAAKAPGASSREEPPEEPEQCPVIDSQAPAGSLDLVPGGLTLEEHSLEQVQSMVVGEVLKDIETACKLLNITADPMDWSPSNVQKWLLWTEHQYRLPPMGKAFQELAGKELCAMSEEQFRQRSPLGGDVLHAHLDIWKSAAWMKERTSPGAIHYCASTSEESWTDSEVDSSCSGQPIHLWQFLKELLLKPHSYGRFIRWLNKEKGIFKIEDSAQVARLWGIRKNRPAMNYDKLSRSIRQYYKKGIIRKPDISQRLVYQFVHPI
The following applies: protein: recombinant; tags: N-terminal GST; dsDNA, one strand shown. The essentials:
as §1

A further assay deals with T10, ETV7 (Homo sapiens, UniProt Q9Y603 1-341).
T10 sequence: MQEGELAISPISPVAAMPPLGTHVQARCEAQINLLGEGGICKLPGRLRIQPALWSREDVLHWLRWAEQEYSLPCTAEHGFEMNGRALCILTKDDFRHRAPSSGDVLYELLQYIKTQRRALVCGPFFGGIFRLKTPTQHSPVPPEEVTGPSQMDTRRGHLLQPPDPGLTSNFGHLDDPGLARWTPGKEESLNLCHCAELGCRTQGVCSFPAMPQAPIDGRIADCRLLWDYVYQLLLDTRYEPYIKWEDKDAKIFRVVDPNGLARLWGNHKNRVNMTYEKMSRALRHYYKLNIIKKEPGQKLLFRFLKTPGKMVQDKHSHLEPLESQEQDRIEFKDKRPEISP
The settings on record: protein: recombinant; tags: N-terminal GST; dsDNA, one strand shown. In short, it runs like this:
as §1

The target in another assay is T11, ELF5 (Homo sapiens, UniProt Q9UKW6-2 1-255).
T11 sequence: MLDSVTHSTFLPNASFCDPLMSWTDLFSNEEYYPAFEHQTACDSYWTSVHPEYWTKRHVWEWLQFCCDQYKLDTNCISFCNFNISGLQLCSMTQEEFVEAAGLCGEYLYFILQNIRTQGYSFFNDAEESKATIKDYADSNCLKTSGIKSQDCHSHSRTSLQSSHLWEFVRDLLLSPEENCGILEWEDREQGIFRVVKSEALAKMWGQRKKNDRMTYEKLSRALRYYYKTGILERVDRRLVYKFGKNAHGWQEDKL
The following applies: protein: recombinant; tags: N-terminal GST; dsDNA, one strand shown. In short, it runs like this:
as §1

The next assay has as its target T12, ETV3 (Homo sapiens, UniProt P41162-2 1-143).
T12 sequence: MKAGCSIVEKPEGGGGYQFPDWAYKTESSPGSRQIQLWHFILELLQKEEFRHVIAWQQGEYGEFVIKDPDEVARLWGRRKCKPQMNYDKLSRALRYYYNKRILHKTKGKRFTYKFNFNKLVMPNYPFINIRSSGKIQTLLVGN
The settings on record: protein: recombinant; tags: N-terminal GST; dsDNA, one strand shown. The essentials: as §1

The target of a further assay is ETV6 (Homo sapiens, UniProt P41212 1-452). The following applies: protein: recombinant; tags: N-terminal GST; dsDNA, one strand shown. In short, it runs like this:
as §1

Chain of CRX (O43186 whole entry): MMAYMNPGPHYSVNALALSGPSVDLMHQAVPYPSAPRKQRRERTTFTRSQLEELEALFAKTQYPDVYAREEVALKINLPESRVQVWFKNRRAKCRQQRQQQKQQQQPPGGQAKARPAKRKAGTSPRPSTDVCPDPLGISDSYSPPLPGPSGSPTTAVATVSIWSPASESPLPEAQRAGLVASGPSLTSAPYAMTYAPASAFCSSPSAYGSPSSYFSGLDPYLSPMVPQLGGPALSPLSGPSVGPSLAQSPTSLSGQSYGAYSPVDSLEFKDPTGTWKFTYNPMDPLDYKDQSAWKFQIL
Chain of ETV6 (P41212 whole entry): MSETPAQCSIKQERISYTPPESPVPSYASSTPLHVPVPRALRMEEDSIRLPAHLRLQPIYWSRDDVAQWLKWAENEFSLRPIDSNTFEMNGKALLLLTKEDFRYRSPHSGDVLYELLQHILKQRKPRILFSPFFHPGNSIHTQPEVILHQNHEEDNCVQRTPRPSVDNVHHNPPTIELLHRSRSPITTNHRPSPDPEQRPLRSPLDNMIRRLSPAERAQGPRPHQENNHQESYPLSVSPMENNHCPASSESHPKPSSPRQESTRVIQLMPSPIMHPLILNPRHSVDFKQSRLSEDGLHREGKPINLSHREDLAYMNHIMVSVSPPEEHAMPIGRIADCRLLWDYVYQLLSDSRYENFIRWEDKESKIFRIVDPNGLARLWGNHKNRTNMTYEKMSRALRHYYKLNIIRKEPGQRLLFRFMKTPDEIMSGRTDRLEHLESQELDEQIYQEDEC
Chain of ETV1 (P50549 whole entry): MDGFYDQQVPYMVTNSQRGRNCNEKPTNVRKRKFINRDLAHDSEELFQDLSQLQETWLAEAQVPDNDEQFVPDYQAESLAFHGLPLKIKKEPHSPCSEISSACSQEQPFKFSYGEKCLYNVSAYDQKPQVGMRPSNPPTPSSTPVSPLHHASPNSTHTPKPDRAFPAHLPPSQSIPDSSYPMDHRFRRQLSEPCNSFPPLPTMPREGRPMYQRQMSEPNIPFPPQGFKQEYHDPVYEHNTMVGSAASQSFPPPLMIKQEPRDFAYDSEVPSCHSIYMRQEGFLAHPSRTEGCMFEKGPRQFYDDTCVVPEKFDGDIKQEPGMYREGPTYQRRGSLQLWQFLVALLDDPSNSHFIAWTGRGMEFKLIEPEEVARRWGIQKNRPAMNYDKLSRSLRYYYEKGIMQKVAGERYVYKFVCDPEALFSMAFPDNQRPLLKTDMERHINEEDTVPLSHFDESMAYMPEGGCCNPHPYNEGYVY
Chain of ELF4 (Q99607 whole entry): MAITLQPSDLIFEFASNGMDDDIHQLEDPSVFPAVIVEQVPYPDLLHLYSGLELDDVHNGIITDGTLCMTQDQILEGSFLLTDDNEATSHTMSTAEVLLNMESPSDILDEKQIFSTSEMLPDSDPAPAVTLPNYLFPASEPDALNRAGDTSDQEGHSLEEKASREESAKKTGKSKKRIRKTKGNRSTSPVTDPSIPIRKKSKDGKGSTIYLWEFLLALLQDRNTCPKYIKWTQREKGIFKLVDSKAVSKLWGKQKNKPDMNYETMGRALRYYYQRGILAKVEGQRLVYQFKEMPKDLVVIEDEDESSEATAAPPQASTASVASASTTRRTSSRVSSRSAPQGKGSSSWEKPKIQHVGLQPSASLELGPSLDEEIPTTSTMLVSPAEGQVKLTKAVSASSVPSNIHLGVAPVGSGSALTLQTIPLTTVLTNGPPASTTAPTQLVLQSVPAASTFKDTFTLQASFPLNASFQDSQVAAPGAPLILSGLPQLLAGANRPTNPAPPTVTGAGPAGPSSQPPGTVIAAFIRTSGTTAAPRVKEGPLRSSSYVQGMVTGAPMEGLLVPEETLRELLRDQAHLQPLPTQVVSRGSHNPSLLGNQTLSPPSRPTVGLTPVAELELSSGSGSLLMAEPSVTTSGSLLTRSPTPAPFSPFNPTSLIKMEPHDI
Chain of ETV5 (P41161 whole entry): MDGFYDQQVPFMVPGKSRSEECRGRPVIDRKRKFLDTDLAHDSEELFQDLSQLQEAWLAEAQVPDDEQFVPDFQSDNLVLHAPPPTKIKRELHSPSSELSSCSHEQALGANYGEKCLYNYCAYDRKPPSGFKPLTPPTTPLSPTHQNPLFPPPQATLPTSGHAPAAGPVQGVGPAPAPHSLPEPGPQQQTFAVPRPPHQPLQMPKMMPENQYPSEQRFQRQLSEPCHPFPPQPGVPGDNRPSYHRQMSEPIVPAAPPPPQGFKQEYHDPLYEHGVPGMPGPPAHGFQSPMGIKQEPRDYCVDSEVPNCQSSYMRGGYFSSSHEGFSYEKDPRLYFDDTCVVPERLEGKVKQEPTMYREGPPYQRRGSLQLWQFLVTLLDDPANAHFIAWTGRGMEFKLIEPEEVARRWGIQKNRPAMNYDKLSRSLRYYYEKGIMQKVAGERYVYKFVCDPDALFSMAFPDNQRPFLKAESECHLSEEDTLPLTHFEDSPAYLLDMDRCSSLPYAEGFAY
Chain of HSF1 (Q00613 whole entry): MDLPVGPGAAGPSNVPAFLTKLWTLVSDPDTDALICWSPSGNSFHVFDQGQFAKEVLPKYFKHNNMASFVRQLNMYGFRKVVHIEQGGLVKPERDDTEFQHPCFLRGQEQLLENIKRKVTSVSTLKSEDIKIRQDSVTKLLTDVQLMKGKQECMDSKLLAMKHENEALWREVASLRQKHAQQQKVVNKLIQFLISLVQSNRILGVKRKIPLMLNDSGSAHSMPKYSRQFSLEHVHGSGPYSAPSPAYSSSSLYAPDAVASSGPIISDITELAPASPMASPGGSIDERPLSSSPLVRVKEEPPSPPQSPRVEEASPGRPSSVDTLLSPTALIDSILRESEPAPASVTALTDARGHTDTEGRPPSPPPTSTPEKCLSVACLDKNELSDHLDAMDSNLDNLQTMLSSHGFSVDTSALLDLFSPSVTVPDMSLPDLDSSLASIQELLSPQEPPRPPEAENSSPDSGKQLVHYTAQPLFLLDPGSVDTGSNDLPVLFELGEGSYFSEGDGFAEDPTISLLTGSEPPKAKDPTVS

With CCCTAT, the binding signal with FEV is 1.39 fold enrichment (6-mer frequency, TF over GST control); with ETV5, 1.29 fold enrichment (6-mer frequency, TF over GST control); with HSF1 it was 1.13 fold enrichment (6-mer frequency, TF over GST control); with SPIC, 1.2 fold enrichment (6-mer frequency, TF over GST control); in the assay with ELF4, 1.37 fold enrichment (6-mer frequency, TF over GST control); with ELK4, 1.29 fold enrichment (6-mer frequency, TF over GST control). Besides, the binding signal with ETV2 is 1.33 fold enrichment (6-mer frequency, TF over GST control); with ELF3, 1.29 fold enrichment (6-mer frequency, TF over GST control); in the assay with CRX, 1.17 fold enrichment (6-mer frequency, TF over GST control); with ETV1, 1.37 fold enrichment (6-mer frequency, TF over GST control); with ERF it was 1.22 fold enrichment (6-mer frequency, TF over GST control); in the assay with ETV3L it was 1.44 fold enrichment (6-mer frequency, TF over GST control). Besides, the binding signal with ETS2 is 1.34 fold enrichment (6-mer frequency, TF over GST control); with SPDEF, 1.31 fold enrichment (6-mer frequency, TF over GST control); in the assay with ETV7, 1.3 fold enrichment (6-mer frequency, TF over GST control); with ELF5, 1.43 fold enrichment (6-mer frequency, TF over GST control); with ETV3, 1.34 fold enrichment (6-mer frequency, TF over GST control); in the assay with ETV6, 1.28 fold enrichment (6-mer frequency, TF over GST control).
